PubChem BioAssay (NCI)
About 79,000 compounds went through this panel and 15% of them were active in at least one assay; those are over-represented in the sample as a whole. Rule as the data show it: active = growth inhibition above about 70%; inactive = the rest.

How the values were obtained:
[1] = NCI Yeast Anticancer Drug Screen. Data for the rad50 strain (AID 155);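 also: 0% = growth of vehicle-only cultures of the same strain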; settings: S. cerevisiae rad50 strain growth inhibition; at 50.0 µM; active compounds read high
Outline: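 Cells are treated with compound, grown, and their growth is then scored against vehicle-only cultures of the same repair-deficient yeast strain.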

[2] = NCI Yeast Anticancer Drug Screen. Data for the mec2-1 strain (AID 157); settings: S. cerevisiae mec2-1 strain, at 50.0 µM, active compounds read high
Outline: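 Vehicle-treated cultures served as reference for growth inhibition of compound-exposed mec2-1 yeast.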

[3] = NCI Yeast Anticancer Drug Screen. Data for the sgs1 mgt1 strain (AID 161);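 also: 0% = growth of cultures given vehicle only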; settings: S. cerevisiae sgs1 mgt1 strain, at 50.0 µM, active compounds read high
Outline: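 Test agents were incubated with a DNA-repair-mutant yeast strain. Growth was then read and compared against vehicle-treated controls.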

[4] = NCI Yeast Anticancer Drug Screen. Data for the cln2 rad14 strain (AID 165);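 also: 0% = growth equal to vehicle treated cultures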; settings: S. cerevisiae cln2 rad14 strain, at 50.0 µM, active compounds read high
Outline: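 Each compound was tested on cln2 rad14 yeast. Inhibition of growth was calculated against vehicle-exposed controls.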

[5] = NCI Yeast Anticancer Drug Screen. Data for the bub3 strain (AID 167); settings: S. cerevisiae bub3 mutant strain, at 50.0 µM, active compounds read high
Outline: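 Part of a panel of yeast mutants defective in DNA damage repair or cell cycle regulation. Each strain is grown with compound, and inhibition is calculated relative to solvent-treated cultures.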

[6] = NCI Yeast Anticancer Drug Screen. Data for the mlh1 rad18 strain (AID 175); settings: S. cerevisiae mlh1 rad18 strain growth inhibition; at 50.0 µM; active compounds read high
Outline: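 Vehicle-treated cultures served as the reference for growth inhibition in a yeast strain carrying DNA damage repair alterations exposed to each compound.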

Measured: growth inhibition

COc1ccc2[nH]c(Br)c(CCNC(C)=O)c2c1
inactive: [1] -25.6% | [2] -7.4% | [3] -16.9% | [4] 1.9% | [5] -4.55% | [6] -31.9%

O=S(=O)(O)c1cc(O)c2ccc3c(S(=O)(=O)O)cc(S(=O)(=O)O)c4ccc1c2c34
inactive: [1] -11.7% | [2] -23.1% | [3] -2.85% | [4] 6.8% | [5] 10.6% | [6] 3.75%

N#Cc1cc([N+](=O)[O-])ccc1NC(=O)/C(=N\NC(=O)c1ccncc1)C(c1cnc2ccc([N+](=O)[O-])cc2n1)[N+](=O)[O-] (stereo not given)
inactive: [1] 8.6% | [2] 11.4% | [3] -11.1% | [4] -16.1% | [5] 25.4% | [6] 2.75%

Cc1ccccc1NC(=O)CSc1nnc(-c2ccc(N=Cc3ccc(Cl)cc3)cc2)o1
inactive: [1] -13.6% | [2] -30.9% | [3] 1.9% | [4] -4.75% | [5] -30% | [6] -17.8%

Cc1cc2c(c([N+](=O)[O-])c1C)C(=O)C(Br)=C(Br)C2=O
inactive: [1] 15.7% | [2] 10.4% | [3] 21.5% | [4] 34.7% | [5] 5.9% | [6] 36.2%

COc1ccc(NC(=O)C/C(C)=C2/C(=O)NN(c3ccccc3)C2=O)cc1
inactive: [1] 33.5% | [2] 15.2% | [3] 39.9% | [4] 4.5% | [5] 19.1% | [6] 41.1%

CN(C)CC(=O)c1c[nH]c(=O)[nH]c1=O
inactive: [1] 11.3% | [2] -49.1% | [3] -13.4% | [4] -63.2% | [5] -1.65% | [6] -8.55%

O=C(O)c1ccc(Cl)c(C(=O)O)c1
inactive: [1] 13.8% | [2] 4.65% | [3] 26.7% | [4] 3.15% | [5] -11.7% | [6] 11.8%

C=CCn1c(=O)c(C(=O)Nc2nc(C34CC5CC(CC(C5)C3)C4)cs2)c(O)c2ccccc21
inactive: [1] -22.7% | [2] -4.6% | [3] -14.1% | [4] 4.4% | [5] 4.5% | [6] -19.1%

Cc1c2c(c(C)c3c1C(=O)c1cc4c(cc1C3=O)OCO4)OC(C)O2
inactive: [1] -10.5% | [2] -15.5% | [3] -18.6% | [4] -28.4% | [5] -47.7% | [6] -18.6%

OC(c1ccccc1)(c1ccccc1)c1nc2ccccc2[nH]1
inactive: [1] 2.7% | [2] -1.75% | [3] 14.2% | [4] -19.8% | [5] -0.1% | [6] -0.9%

CC(=O)C(N=Nc1ccc(S(=O)(=O)NC2NCCC(C)N2)cc1)C(=O)Nc1ccccc1C (stereo not given)
inactive: [1] 55.1% | [2] 15.8% | [3] 48% | [4] 25.6% | [5] 0.7% | [6] 42.5%

O=C(NC(=S)OC1CCCC1OC(=S)NC(=O)c1ccccc1)c1ccccc1 (stereo not given)
inactive: [1] -21.5% | [2] -12.6% | [3] -10.1% | [4] 14.5% | [5] -13.2% | [6] -33.7%

CC(=O)Nc1ccccc1C=O
inactive: [1] -4.15% | [2] -7.95% | [3] 3.75% | [4] -15.3% | [5] -14.9% | [6] -5.55%

CCOC(=O)c1ccc(NC(=S)N2CCOCC2)cc1
inactive: [1] 13.1% | [2] 6.8% | [3] 14.8% | [4] 8.7% | [5] 2.55% | [6] -2.8%

OCCc1c[nH]c2ccccc12
inactive: [1] -18.7% | [2] -16.2% | [3] 10.5% | [4] -17.3% | [5] -1.85% | [6] 11.8%

Cc1ccc(C(=O)Nc2ccc(CP(=O)(O)O)cc2CP(=O)(O)O)cc1NC(=O)c1cccc(N)c1
inactive: [1] -7.3% | [2] -1.95% | [3] 4.4% | [4] 0.4% | [5] 0.8% | [6] -1.25%

O=C1/C(=C/c2ccccc2)CN(C(=O)OCC(Cl)(Cl)Cl)C/C1=C\c1ccccc1
inactive: [1] 2.6% | [2] 7.3% | [3] -31.4% | [4] 4.9% | [5] -11% | [6] -57.7%

CCCC(/C=N/Nc1ccc([N+](=O)[O-])cc1[N+](=O)[O-])=C\c1ccccc1
inactive: [1] -12.1% | [2] -29.2% | [3] 10.6% | [4] -22.9% | [5] 27.1% | [6] -50%

Nc1ncnc(N)c1NC(=O)c1ccc(CCc2ccccc2)c(Cl)c1
inactive: [1] -3.9% | [2] 37.1% | [3] 21.6% | [4] -14.2% | [5] 4.1% | [6] -4.35%
